According to PubChem BioAssay (Tox21):
A number with no mark means an inactive call. Results filed as inconclusive are left out. Where a call stands in place of a potency, no number is given. The source made the active and inactive calls. Unless noted, calls follow the shape of the dose curve; as a rule, active = well fitted curve in the direction sought with a large enough effect in the repeat runs; inconclusive = weak or mixed curves; inactive = no such curve, though single readings can be large; an effect the other way counts as inactive or inconclusive.

Columns and labels:
[1] = A CellTox Green Cytotoxicity Assay to monitor cytotoxicity in HepG2 cells - 8 hour (AID 1224890); also: nearly all actives have a fitted effect of over 45% in size
How it was run: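 Nonlytic assay: viable cells exclude the dye, so fluorescence scales with cell death. HepG2 at 600 cells/well, compounds added after 5 h, signal read across 40 h.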

[2] = qHTS assay to identify small molecule antagonists of the estrogen receptor alpha (ER-alpha) signaling pathway using the BG1 cell line in the presence of 0.1 nM 17-beta-estradiol - cell viability counter screen (AID 1259241); also: nearly all actives have a fitted effect of over 40% in size
How it was run: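 Cytotoxicity counter-screen: live-cell protease activity measured by fluorescence (30 min reagent step) in the same wells. Cells were VM7Luc4E2 with endogenous ER-alpha and ERE-driven luciferase, treated 22 hr at 37C alongside 0.1 nM 17beta-estradiol final.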

[3] = qHTS assay to identify small molecule antagonists of the androgen receptor (AR) signaling pathway using the MDA cell line in the presence of 0.5 nM R1881 - cell viability counter screen (AID 1259242); also: nearly all actives have a fitted effect of over 45% in size
How it was run: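 R1881 at 0.5 nM final stimulated MDA-kb2 cells during 16 hr compound treatment at 37C. Cytotoxicity read: CellTiter-Fluor fluorescence after 30 min.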

[4] = molecular target: Estrogen receptor (Homo sapiens) (UniProt P03372); assay: qHTS assay to identify small molecule antagonists of the estrogen receptor alpha (ER-alpha) signaling pathway using the BG1 cell line in the presence of 0.1 nM 17-beta-estradiol (AID 1259244); also: nearly all actives have a fitted effect of over 50% in size
Sequence of Estrogen receptor (Homo sapiens) (P03372 whole entry, looked up): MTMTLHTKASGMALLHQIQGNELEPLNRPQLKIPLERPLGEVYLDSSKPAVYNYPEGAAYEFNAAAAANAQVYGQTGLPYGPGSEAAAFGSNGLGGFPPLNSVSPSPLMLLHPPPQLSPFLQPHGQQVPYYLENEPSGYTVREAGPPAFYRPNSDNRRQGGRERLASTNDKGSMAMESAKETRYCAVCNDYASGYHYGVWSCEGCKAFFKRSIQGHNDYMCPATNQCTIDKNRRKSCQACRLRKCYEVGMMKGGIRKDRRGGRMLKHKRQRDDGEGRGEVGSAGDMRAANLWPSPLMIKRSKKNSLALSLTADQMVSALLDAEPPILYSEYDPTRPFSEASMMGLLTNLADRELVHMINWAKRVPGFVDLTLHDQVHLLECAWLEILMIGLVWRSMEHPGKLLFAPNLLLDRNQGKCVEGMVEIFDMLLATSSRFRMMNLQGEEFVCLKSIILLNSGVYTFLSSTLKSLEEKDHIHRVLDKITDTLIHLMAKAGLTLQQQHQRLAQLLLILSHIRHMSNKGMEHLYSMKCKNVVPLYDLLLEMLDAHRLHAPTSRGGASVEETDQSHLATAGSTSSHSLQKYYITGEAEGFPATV
How it was run: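 VM7Luc4E2; 4xERE-luciferase; 0.1 nM E2 final; 22 h co-incubation, 37C; ONE-Glo luminescence after 30 min at room temperature.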

[5] = qHTS assay to identify small molecule HDAC inhibitors (AID 1259364);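 also: wild-type HCT-116 cells with endogenous class I/II HDAC activity; top concentration of the series differs between compounds; nearly all actives have a fitted effect of over 45% in size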
How it was run: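 Relative class I and II HDAC activity is taken from the luminogenic signal in HCT-116 cells, with compound exposure 2 hr and reagent development 30 min at room temperature.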

[6] = qHTS assay to identify small molecule HDAC inhibitors - cell viability counter screen (AID 1259365); also: series mostly up to about 92 µM; nearly all actives have a fitted effect of over 50% in size
How it was run: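 CellTiter-Glo luminescence (30 min, room temperature) reported viability after a 2 h compound exposure at 37 C. Cells: wild-type HCT-116, 1,500 per well, seeded the night before.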

[7] = qHTS assay to identify small molecule agonists of the sonic hedgehog signaling (Shh) pathway - cell viability counter screen (AID 1259366); also: nearly all actives have a fitted effect of over 50% in size
How it was run: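 Cytotoxicity counter screen: CellTiter-Fluor reagent added after 23 h compound exposure, then 1 h at 37C and fluorescence read. Cells were 3T3 Gli1-Luc, seeded 2,000 per well and dosed 4 h post-plating.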

[8] = qHTS assay to identify small molecule antagonists of the sonic hedgehog signaling (Shh) pathway - cell viability counter screen (AID 1259367); also: nearly all actives have a fitted effect of over 55% in size
How it was run: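 Using CellTiter-Fluor, viability of Gli1-Luc reporter 3T3 cells is read by fluorescence in the wells used for the Shh luciferase assay. Treatment lasts 23 hr with conditioned medium, then reagent 1 hr at 37C.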

[9] = qHTS assay to identify small molecule agonists of the sonic hedgehog signaling (Shh) pathway (AID 1259368; calls by dose curve;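 also: NIH/3T3-derived 3T3Gli1-Luc cells carrying a stable Gli1-driven firefly luciferase reporter; series mostly up to about 92 µM; nearly all actives have a fitted effect of over 15% in size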)
How it was run: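 Mouse fibroblast (NIH/3T3) reporter cells with stably integrated Gli1-Luc were treated 24 hr with compound; firefly luciferase luminescence served as the read-out.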

[10] = qHTS assay to identify small molecule antagonists of the sonic hedgehog signaling (Shh) pathway (AID 1259369; calls by dose curve; also: nearly all actives have a fitted effect of over 45% in size; also: potency is read from the fitted curve at half-maximal effect)
How it was run: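 Conditioned medium drives Shh signalling in 3T3Gli1-Luc cells; compounds in DMSO co-applied, 24hr at 37 C, then luciferase luminescence.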

[11] = molecular target: Estrogen receptor beta (Homo sapiens) (UniProt Q92731); assay: qHTS assay to identify small molecule agonists of the estrogen receptor beta (ER-beta) signaling pathway (AID 1259377; active = well fitted activation curve with a large enough effect in the signal ratio in the repeat runs, not every such curve was filed as active; the % refers to the signal ratio)
Sequence of Estrogen receptor beta (Homo sapiens) (Q92731 whole entry, looked up): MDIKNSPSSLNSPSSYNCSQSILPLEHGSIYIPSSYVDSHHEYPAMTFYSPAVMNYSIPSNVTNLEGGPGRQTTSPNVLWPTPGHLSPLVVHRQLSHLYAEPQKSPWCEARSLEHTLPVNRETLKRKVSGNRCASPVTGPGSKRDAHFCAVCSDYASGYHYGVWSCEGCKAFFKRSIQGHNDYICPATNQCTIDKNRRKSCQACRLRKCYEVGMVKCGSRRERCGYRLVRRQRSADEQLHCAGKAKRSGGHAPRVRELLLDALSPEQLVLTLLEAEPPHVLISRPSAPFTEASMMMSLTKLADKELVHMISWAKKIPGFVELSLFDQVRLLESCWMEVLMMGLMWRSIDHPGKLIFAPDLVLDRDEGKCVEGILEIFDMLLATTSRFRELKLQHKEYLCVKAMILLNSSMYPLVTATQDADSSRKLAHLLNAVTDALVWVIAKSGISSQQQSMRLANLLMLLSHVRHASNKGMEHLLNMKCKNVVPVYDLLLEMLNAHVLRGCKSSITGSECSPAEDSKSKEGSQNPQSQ
How it was run: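 Ratiometric beta-lactamase FRET read-out came after 2 h substrate loading at room temperature. It followed 16 h compound treatment at 37C of GripTite HEK293T cells carrying a UAS-bla reporter, plated in 2% charcoal-stripped FBS medium.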

[12] = molecular target: Estrogen receptor beta (Homo sapiens) (UniProt Q92731); assay: qHTS assay to identify small molecule antagonists of the estrogen receptor beta (ER-beta) signaling pathway (AID 1259378; active = well fitted inhibition curve with a large enough effect in the signal ratio in the repeat runs, not every such curve was filed as active; the % refers to the signal ratio)
How it was run: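 Antagonist mode: compounds added to beta-lactamase reporter HEK293T ER-beta-UAS cells stimulated with E2 (1nM final), 16 hr at 37C. LiveBLAzer B/G FRET substrate, 2 hours room temperature, fluorescence read-out.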

[13] = qHTS assay to identify small molecule agonists of the androgen receptor (AR) signaling pathway in the presence of an antagonist - cell viability counter screen (AID 1259379);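 also: MDA-kb2 human breast cancer cells carrying an MMTV luciferase reporter; series mostly up to about 92 µM; nearly all actives have a fitted effect of over 25% in size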
How it was run: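 A CellTiter-Fluor read-out measured viability of MDA-kb2 reporter cells (MMTV promoter with AR and GR response elements). Treatment: nilutamide 3.0uM final with compounds at 15 concentrations, 16 hr, 37C, 0% CO2.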

[14] = qHTS assay to identify small molecule agonists of the estrogen receptor beta (ER-beta) signaling pathway - cell viability counter screen (AID 1259380); also: nearly all actives have a fitted effect of over 30% in size
How it was run: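 Cells used were ER-beta-UAS-bla HEK293T in medium with 2% charcoal-stripped FBS. They were treated for 16 hr at 37C. Viability came from CellTiter-Glo luminescence.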

[15] = qHTS assay to identify small molecule antagonists of the estrogen receptor beta (ER-beta) signaling pathway - cell viability counter screen (AID 1259382); also: series mostly up to about 92 µM; nearly all actives have a fitted effect of over 55% in size
How it was run: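 Agonist-stimulated (1nM E2) ER-beta-UAS-bla HEK293T cells are incubated with library compounds for 16 hr at 37C. Cell viability is then assessed in the reporter-assay wells by adding CellTiter-Glo and reading luminescence after 30 min.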

[16] = qHTS assay to identify small molecule agonists or antagonists of the thyroid stimulating hormone receptor (TSHR) signaling pathway - wild type cell line counter screen (AID 1259384; calls by dose curve)
How it was run: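 Counter screen in untransfected Hek293: compounds (15-point titration, triplicate) plus phosphodiesterase inhibitor Ro20-1724 added after 18 h plating; 30 min RT. Intracellular cAMP via competitive d2/cryptate immunoassay, 1 h incubation.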

[17] = molecular target: Estrogen receptor (Homo sapiens) (UniProt P03372); assay: qHTS assay to identify small molecule agonists of the estrogen receptor alpha (ER-alpha) signaling pathway in the presence of an antagonist (AID 1259383; calls by dose curve; also: top concentration of the series differs between compounds; nearly all actives have a fitted effect of over 15% in size)
How it was run: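 Using VM7Luc4E2 cells seeded 24hr before treatment, antagonist ICI-182,780 (10.0nM final) was added, followed by compounds at 15 concentrations. Plates incubated 22hr; ONE-Glo luminescence quantified reporter activity.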

[18] = qHTS assay to identify small molecule phospholipidosis (PLD) inducers (AID 1259344; active = well fitted curve in the direction sought with a large enough effect; an effect the other way counts as inactive or inconclusive)
How it was run: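 Fluorescent phospholipid staining (LipidTOX Red) measured by automated microscopy in fixed HepG2 cells after 24 h treatment; nuclei counterstained with Hoechst 33342; amiodarone as reference inducer.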

[19] = molecular target: Androgen receptor (Homo sapiens) (UniProt P10275); assay: qHTS assay to identify small molecule antagonists of the androgen receptor (AR) signaling pathway using the MDA cell line in the presence of 0.5 nM R1881 (AID 1259243); also: nearly all actives have a fitted effect of over 50% in size
Sequence of Androgen receptor (Homo sapiens) (P10275 whole entry, looked up): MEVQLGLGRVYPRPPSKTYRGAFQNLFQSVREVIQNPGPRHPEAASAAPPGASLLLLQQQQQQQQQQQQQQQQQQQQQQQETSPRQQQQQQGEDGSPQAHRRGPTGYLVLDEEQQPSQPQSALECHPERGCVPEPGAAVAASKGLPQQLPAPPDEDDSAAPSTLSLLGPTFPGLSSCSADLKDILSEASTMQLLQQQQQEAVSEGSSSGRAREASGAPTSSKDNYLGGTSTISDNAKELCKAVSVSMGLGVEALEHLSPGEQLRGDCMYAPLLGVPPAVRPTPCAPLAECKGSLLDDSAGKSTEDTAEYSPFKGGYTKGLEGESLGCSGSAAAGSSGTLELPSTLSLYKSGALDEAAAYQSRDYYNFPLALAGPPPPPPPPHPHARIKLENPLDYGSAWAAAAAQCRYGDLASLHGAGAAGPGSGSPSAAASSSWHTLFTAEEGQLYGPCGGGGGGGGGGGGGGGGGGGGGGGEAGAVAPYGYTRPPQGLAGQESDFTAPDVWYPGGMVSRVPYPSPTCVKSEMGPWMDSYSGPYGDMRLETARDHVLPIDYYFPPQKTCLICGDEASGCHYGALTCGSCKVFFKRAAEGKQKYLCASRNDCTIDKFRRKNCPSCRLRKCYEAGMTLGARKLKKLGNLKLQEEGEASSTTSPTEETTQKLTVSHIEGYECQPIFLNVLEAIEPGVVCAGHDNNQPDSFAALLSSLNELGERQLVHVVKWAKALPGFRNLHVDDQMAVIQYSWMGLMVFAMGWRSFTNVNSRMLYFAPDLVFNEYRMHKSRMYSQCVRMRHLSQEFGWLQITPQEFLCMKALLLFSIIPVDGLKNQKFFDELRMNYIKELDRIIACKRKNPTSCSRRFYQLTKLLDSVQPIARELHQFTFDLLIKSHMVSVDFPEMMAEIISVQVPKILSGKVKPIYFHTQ
How it was run: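 We exposed MDA-kb2 cells to compounds under 0.5 nM R1881 stimulation for 16 hr at 37C and quantified MMTV-driven luciferase by luminescence.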

SMILES	outcome [1]	Potency [2]	outcome [3]	Potency [4]	Potency [5]	outcome [6]	Potency [7]	Potency [8]	outcome [9]	Potency [10]	Potency [11]	outcome [12]	Potency [13]	Potency [14]	outcome [15]	outcome [16]	outcome [17]	outcome [18]	Potency [19]
O=C(O)c1ccc(Cl)cc1Cl	inactive	inactive	inactive	inactive	inactive	inactive	inactive	inactive	inactive	inactive	inactive	inactive	inactive	inactive	inactive	inactive			
Cc1ccc2c(c1)OCC(=O)CO2	inactive	inactive	inactive	inactive	inactive	inactive	inactive	inactive	inactive	inactive	inactive	inactive	inactive	inactive	inactive	inactive			
Cc1ccc(S(=O)(=O)O)c(C)c1	inactive	inactive	inactive	inactive	inactive	inactive	inactive	inactive	inactive				inactive	inactive	inactive	inactive	inactive		
Cc1ccccc1C(=O)Nc1ccc(C(=O)N2CCCC(N(C)C)c3ccccc32)cc1 (stereo not given)	inactive	inactive	inactive	inactive	inactive	inactive			inactive	15 µM (active)	inactive	inactive	inactive		inactive	inactive			
O=C(NCCN1CCOCC1)c1ccc(Cl)cc1	inactive	inactive	inactive		inactive	inactive	inactive	inactive	inactive	inactive	inactive	inactive	inactive	inactive	inactive	inactive		inactive	
Cc1[nH]cnc1-c1ccc(Cl)cc1	inactive	inactive	inactive	inactive	inactive	inactive	inactive	inactive	inactive	inactive			inactive	inactive	inactive	inactive	inactive		
COC(=O)CCCCCCCC(=O)OC	inactive	inactive	inactive	inactive	inactive	inactive	inactive	inactive	inactive	inactive	inactive	inactive	inactive	inactive	inactive	inactive	inactive		
CCCCCOC(=O)CCC	inactive	inactive	inactive		inactive	inactive	inactive	inactive	inactive	inactive	inactive		inactive	inactive	inactive	inactive			
CC(=O)Nc1ccc(S(=O)(=O)Cl)cc1	inactive	inactive	inactive		inactive	inactive	inactive	inactive	inactive	inactive	inactive	inactive	inactive	inactive	inactive				
C=Cc1ccccn1	inactive	inactive	inactive		inactive	inactive	inactive	inactive	inactive	inactive			inactive	inactive	inactive	inactive			
CC1COc2ccccc2N1 (stereo not given)	inactive	inactive	inactive		inactive	inactive	inactive	inactive	inactive	inactive			inactive	inactive	inactive	inactive			
CC(C)=CCOC(=O)c1ccccc1	inactive	inactive	inactive		inactive	inactive	inactive	inactive	inactive	inactive	inactive	inactive	inactive	inactive	inactive	inactive			
CC(=O)c1sc(C)nc1C	inactive	inactive	inactive		inactive	inactive	inactive	inactive	inactive				inactive	inactive	inactive	inactive			
FC(F)(F)c1ccccc1-n1ccnc1	inactive	inactive	inactive		inactive	inactive	inactive	inactive	inactive				inactive	inactive	inactive			inactive	
OCCC(F)(F)C(F)(F)C(F)(F)C(F)(F)C(F)(F)C(F)(F)C(F)(F)C(F)(F)F	inactive		inactive	inactive	inactive	inactive	inactive	inactive	inactive	inactive	inactive		inactive	inactive	inactive		inactive		inactive
